From PubChem BioAssay
KCNH2 3.1 inh: qHTS for Inhibitors of KCHN2 3.1: Mutant qHTS; Potassium voltage-gated channel subfamily H member 2, brain isoform KCNH2 3.1 (human); hit rate 0.95% among 340,000; U2OS KCNH2 3.1, thallium flux FluxOr; stronger effect = lower value; activity change, % (tested at about 1.8 µM);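 active = maximum activity change below -70%; inconclusive = maximum activity change from -70% to -50%; inactive = maximum activity change above -50%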;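 also: thallium influx rate constant from kinetic fluorescence after stimulation buffer; % is scaled to controls: 0 for no effect and ±100 for the full control effect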
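Channel expression came from 3.1 mutant virus (1.77 x 10^8 /mL) applied to suspended U2OS cells for 4 h. Flux was tracked with FluxOr dye plus Red40 quencher, and kinetic rate constants normalized to controls.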
Anesthetic bind: qHTS Assay for Identification of Novel General Anesthetics | apoferritin/1-aminoanthracene competitive binding, fluorescence | hit rate 0.074% among 350,000 | Ferritin light chain (Equus caballus), P02791 | Potency, µM (doses to about 77.5 µM), for inactives: at the top dose activity change, negative = displacement, most hits filed as inhibitors; also: potency is read from the fitted curve at half-maximal effect; % is scaled to controls: 0 for no effect and ±100 for the full control effect; nearly all actives have a fitted effect of over 20% in size
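Probe: 1-aminoanthracene (50% saturated, PBS). Protein: horse-spleen apoferritin, 10 uM. Incubation: 10 min, room temperature. Detection: 380 nm excitation, 535 nm emission. Analysis: normalized response, four-parameter Hill.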
ASM inhibitor: Inhibitors of Secretory Acid Sphingomyelinase (S-ASM): qHTS; Sphingomyelin phosphodiesterase (Homo sapiens), P17405; placental ASM, HMU-PC fluorogenic substrate, 60 min; Potency, µM (series often up to 57.5 µM), without a hit: at the highest dose activity change, negative = inhibition, usual class: inhibitors; hit rate 0.006% among 340,000; also: potency is read from the fitted curve at half-maximal effect
Target sequence (P17405 47-631 limits assumed): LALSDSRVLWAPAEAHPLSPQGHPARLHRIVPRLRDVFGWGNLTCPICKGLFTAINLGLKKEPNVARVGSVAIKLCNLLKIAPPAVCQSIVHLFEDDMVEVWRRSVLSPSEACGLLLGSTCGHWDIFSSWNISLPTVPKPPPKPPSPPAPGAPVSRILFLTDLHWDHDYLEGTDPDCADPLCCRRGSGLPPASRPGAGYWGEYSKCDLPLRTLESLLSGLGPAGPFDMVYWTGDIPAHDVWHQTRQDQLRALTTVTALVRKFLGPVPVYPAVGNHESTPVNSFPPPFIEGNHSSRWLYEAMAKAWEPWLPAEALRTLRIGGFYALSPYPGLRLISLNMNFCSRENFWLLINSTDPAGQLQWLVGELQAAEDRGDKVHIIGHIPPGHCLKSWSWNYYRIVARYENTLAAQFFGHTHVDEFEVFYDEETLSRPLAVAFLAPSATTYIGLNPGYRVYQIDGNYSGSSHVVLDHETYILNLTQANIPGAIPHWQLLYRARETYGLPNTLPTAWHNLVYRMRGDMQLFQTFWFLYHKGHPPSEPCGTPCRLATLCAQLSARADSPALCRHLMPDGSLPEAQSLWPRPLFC
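HMU-PC0 cleavage (9 uM final) by human placental ASM, 60 min at 37 °C following 10 min compound exposure at RT; stopped at pH 10, fluorescence Ex 386/Em 447 nm.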
IDH1 R132H inh: qHTS for Inhibitors of mutant isocitrate dehydrogenase 1 (IDH1): qHTS. Isocitrate dehydrogenase [NADP] cytoplasmic (Homo sapiens), O75874. IDH1-R132H enzyme, NADPH consumption, diaphorase/resazurin fluorescence. Potency, µM (titrated, usually from 76.6 µM), without a hit: at the highest dose activity change, negative = inhibition, hits mostly inhibitors. hit rate 0.093% among 390,000. AID 602179, 2012; also: potency is read from the fitted curve at half-maximal effect; % is scaled to controls: 0 for no effect and ±100 for the full control effect; nearly all actives have a fitted effect of over 65% in size
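IDH1-R132H (0.5 ug/mL) preincubated 30 min with compound, then NADPH (0.016 mM) and alpha-KG (2 mM) added; 80 min at RT, pH 7.5. Remaining NADPH coupled via diaphorase/resazurin to fluorescence (540/590 nm); concentration-response curves normalized to no-enzyme control.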
hERG WT inh: qHTS for Inhibitors of KCHN2 3.1: Wildtype qHTS; Voltage-gated inwardly rectifying potassium channel KCNH2 (Homo sapiens), Q12809; U2OS, BacMam KCNH2, thallium flux FluxOr; stronger effect = lower value; activity change, % at 1.84 µM; hit rate 0.37% among 340,000; AID 720551, 2013;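 active = maximum activity change below -70%; inconclusive = maximum activity change between -70% and -50%; inactive = maximum activity change above -50%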; also: % is scaled to controls: 0 for no effect and ±100 for the full control effect
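U2OS cells transduced with wild-type KCNH2 virus are loaded with FluxOr dye for 45 min, and thallium flux is measured in kinetic reads before and after stimulation buffer. Rate constants are normalized to DMSO controls.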
An asterisk follows results filed as active; i = inactive; ? = inconclusive; / = no result shown. Sampled rows, rich in hits. Any-hit rate of the full collection: about 1.2%. Unless noted, calls follow the shape of the dose curve; as a rule, active = well fitted inhibition curve with a large enough effect; inconclusive = small, poorly fitted or top-dose-only effect; inactive = no such curve, though single readings can be large or run the other way.

SMILES	KCNH2 3.1 inh	Anesthetic bind	ASM inhibitor	IDH1 R132H inh	hERG WT inh
CCc1ccc(CNc2ccc3c(c2)ncn3C(C)(C)C)cc1	/	-13%	-13%	-2%	/
CCOc1ccc2nc(Cl)c(C3CC(c4ccco4)=NN3S(=O)(=O)c3ccccc3)cc2c1 (centres undefined)	-71*	3%	0%	8%	-32
COCc1ccc(C(=O)N(C)CC2CCCN(CCc3ccc(Cl)cc3)C2)o1 (centres undefined)	-74*	-8%	0%	1%	-2
CCOC(=O)N1CCC(=NNc2ncc(C(F)(F)F)cc2Cl)CC1	6	-14%	6%	6%	-4
CCC(=O)N1CCc2cc(S(=O)(=O)NCCC(=O)Nc3ccc(C)cc3C)ccc21	/	-15%	/	0%	/
COc1ccccc1NC(=O)C(Cc1ccccc1)NS(=O)(=O)c1ccc2c(c1)CCN2C(C)=O (centres undefined)	/	-1%	/	26%	/
Cc1oc(-c2cccc(Cl)c2)nc1CN1CCC(C(=O)N2CCN(c3ccccc3F)CC2)CC1	-91*	3%	-9%	-7%	-3
O=C(CSc1nnc(-c2cccc(Br)c2)o1)NCC1CCCO1 (centres undefined)	-174*	/	/	-8%	-218*
Cc1cn(S(=O)(=O)c2ccc(F)c(Cl)c2)cn1	/	-7%	/	-3%	/
Clc1ccc(Cl)c(OCCCCN2CCCCC2)c1	-158*	-7%	-1%	-5%	-137*
OC(COC(c1ccc(F)cc1)c1ccc(F)cc1)CN1CCCC1 (centres undefined)	-83*	-12%	0%	6%	-22
Cc1cc(S(=O)(=O)NCCc2ccccc2)c(C)s1	9	8.9µM*	0%	14%	-4
CC1Cn2c(C(=O)NCCc3ccc(Cl)cc3)cc3cccc(c32)S1 (centres undefined)	/	42%	/	5%	/
CCN(CC)c1ccc2cc(-c3nc(-c4cccs4)no3)c(=O)oc2c1	/	-10%	/	-13%	/
CNCC[C@@H](Oc1ccc(C(F)(F)F)cc1)c1ccccc1	-92*	/	-9%	0%	/
O=S(=O)(NCCc1csc2nc(-c3ccc(Cl)cc3)nn12)c1cccs1	/	-9%	/	-10%	/
COc1cccc(N2CCN(C(=O)CN3CCSc4ccc(S(=O)(=O)N(C)C)cc43)CC2)c1	/	-8%	/	12%	/
OCCC1CN(CC(c2ccccc2)c2ccccc2)CCN1C1CCCC1 (centres undefined)	-75*	-11%	-1%	-8%	2
OCC1(Cc2ccccc2)CCN(C2CCN(c3ccc(F)c(F)c3)CC2)CC1	-91*	?	4%	-2%	-31
Cc1ccc(-n2c(Cc3ccccc3)nnc2SCC(=O)NNC(=O)Cc2ccccc2)cc1	-80*	-17%	-1%	-1%	0
N#CC(CCc1ccc([N+](=O)[O-])cc1)(CCc1ccc([N+](=O)[O-])cc1)C(N)=O	-129*	/	0%	-3%	-93*
O=C(Nc1ccn(CCCN2CCN(c3ncccn3)CC2)c(=O)n1)OCc1ccccc1	-2	/	/	4%	-74*
CCOC(=O)c1ccc(NC(=S)N(CCCN2CCCC2)Cc2cccs2)cc1	?	-5%	2%	9%	?
COc1ccc(CC2(CO)CCN(Cc3cccn3-c3ccccn3)CC2)cc1	-108*	-9%	-4%	4%	?
COC(=O)c1cc(S(=O)(=O)NCc2ccccc2Cl)c[nH]1	0	-19%	6%	6%	27
CCC[C@@H]1CC2=CC(=O)CC[C@]2(C)[C@H]2CC[C@@]3(C)[C@@H](CC[C@@]34CCC(=O)O4)[C@H]12	/	-15%	/	/	/
Cc1cccnc1NC1CCCCC1	-13	-14%	1%	4%	/
